Screening data (PubChem)
GLP-1R agonist: activates the human GLP-1 receptor; P43220; HEK293 GLP-1R CRE-luciferase, luminescence, 4-6 h; cells express a hypersensitive GLP-1R form; Potency, µM (titrated, usually from 45.6 µM), hits mostly activators; 380,000 tested, 0.007% active; AID 624172
DRD3 agonist: agonists of human D3 dopamine receptor; P35462; D3R DiscoveRx beta-arrestin cells, luminescence, 90 min; max activation, %; 410,000 tested, 0.58% active; in the data active = max activation above about 30%
Target sequence (P35462 whole entry, looked up): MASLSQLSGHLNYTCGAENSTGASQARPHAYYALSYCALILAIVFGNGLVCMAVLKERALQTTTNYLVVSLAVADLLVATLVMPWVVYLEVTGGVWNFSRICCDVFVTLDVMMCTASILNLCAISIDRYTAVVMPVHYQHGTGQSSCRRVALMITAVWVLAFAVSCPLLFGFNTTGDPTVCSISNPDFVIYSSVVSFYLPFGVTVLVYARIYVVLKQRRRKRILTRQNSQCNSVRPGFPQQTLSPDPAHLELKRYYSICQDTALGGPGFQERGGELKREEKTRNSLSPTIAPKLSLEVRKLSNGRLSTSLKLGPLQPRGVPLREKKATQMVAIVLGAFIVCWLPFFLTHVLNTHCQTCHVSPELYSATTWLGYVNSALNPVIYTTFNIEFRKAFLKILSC
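Agonist mode: compounds and dopamine controls were applied to plated cells for 90 min at 37 degrees C after an overnight attachment at 1500 cells/well. Luminescent read-out followed 30 - 60 minutes at room temperature with DiscoveRx detection reagent.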
GLP-1R inv ag: inverse agonists of human GLP-1 receptor; HEK293 GLP-1R CRE-luciferase, luminescence, 24 h; GLP-1R form is constitutively active; P43220; 410,000 tested, 1.6% active; Potency, µM (top dose mostly 38.3 µM), most hits filed as inhibitors; also: nearly all actives have a fitted effect of over 55% in size
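Inverse agonists were sought by their lowering of basal cAMP reporter luciferase output in HEK293 cells stably carrying constitutively active human GLP-1R, after 24 h compound treatment.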
DRD3 antagonist: blocks the human D3 dopamine receptor; D3R cells, DiscoveRx beta-arrestin luminescence, antagonist mode; active compounds read low; max response, negative = inhibition, %; AID 652054; P35462; 360,000 tested, 2.5% active; in the data active = max response below about -50%; inconclusive = no clear call, values can overlap the other calls
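Cells plated overnight at 1500 cells/well, then exposed to library compounds with dopamine controls for 90 minutes at 37 degrees C. DiscoveRx reagent added for 30–60 minutes at room temperature; luminescence read, quantitative HTS format.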
Each line names hits and unclear results; the compound was inactive in the other large screens. Sampled rows, rich in hits. Any-hit rate of the full collection: about 4.3%. Unless noted, calls follow the shape of the dose curve; as a rule, active = well fitted curve in the direction sought with a large enough effect; inconclusive = small, poorly fitted or top-dose-only effect, or another doubt; inactive = no such curve, though single readings can be large; an effect the other way counts as inactive or inconclusive.

COCCn1c(C)cc(C(=O)CSc2nc3ccccc3c(=O)n2Cc2ccco2)c1C	DRD3 agonist 43
O=C(Cc1csc(Nc2nc(=S)[nH]c3ccccc23)n1)NCCCN1CCN(c2ccccc2F)CC1	GLP-1R inv ag inconclusive, DRD3 antagonist -69.2
CCNc1nc(N)c(C(=O)c2ccc(Cl)s2)s1	GLP-1R inv ag inconclusive, DRD3 antagonist -51
O=C(Nc1cccc(OCc2cc(=O)n3ccccc3n2)c1)c1ccccc1Br	none (no result: GLP-1R agonist, DRD3 antagonist)
O=C1/C(=C\c2cccs2)CCC/C1=C\c1cccs1	none (no result: GLP-1R agonist, GLP-1R inv ag, DRD3 antagonist)
CC(/C=C/C(=O)c1ccc(C)cc1)=C\c1ccccc1	DRD3 antagonist -61.2
O=C(Nc1ccccc1)C(=O)Nc1ccccn1	GLP-1R inv ag inconclusive
CC(=O)Nc1cc(C(=O)NCc2ccc(F)cc2)ccc1Sc1ccc(C)cc1	GLP-1R inv ag inconclusive (no result: GLP-1R agonist, DRD3 antagonist)
COc1cccc(OC)c1C(=O)Nc1ccc2c(c1)N(S(=O)(=O)c1cccs1)CCC2	none
CCc1ccc2nc(NC(=O)C3CSC4(C)CCC(=O)N34)sc2c1 (configuration not stated)	GLP-1R inv ag 5.6µM
Cc1ccc(C)c(Cn2c(=O)n(CCCCCC(=O)NCc3ccc4c(c3)OCO4)c(=O)c3sccc32)c1	none (no result: GLP-1R agonist, DRD3 antagonist)
O=C(O)c1ccccc1NS(=O)(=O)c1ccc2ccccc2c1	none
CCOCCc1nn2c(=O)cc(COC(=O)c3ccccc3NC(=O)c3cccs3)nc2s1	none (no result: GLP-1R agonist, DRD3 antagonist)
CCN(CC)CCOC(=O)C(c1ccccc1)c1ccccc1	DRD3 antagonist -67
O=C(O)CCc1c(C(=O)O)[nH]c2ccccc12	none
Cc1cc(C)cc(C(=O)NC(CC(N)=O)c2ccc(NCCN3CCCC3)c([N+](=O)[O-])c2)c1 (configuration not stated)	none
CC1=CC(C)(C)N=C(Nc2ccc(C)cc2)S1	GLP-1R inv ag inconclusive, DRD3 antagonist -74
Cn1c(-c2ccc(-c3ccccc3)cc2)c[nH]c1=S	GLP-1R inv ag inconclusive, DRD3 antagonist inconclusive
COc1ccccc1CNCc1cc(Br)ccc1OC	GLP-1R inv ag 6.3µM
Cc1ccc(S(=O)(=O)N2CCN(S(=O)(=O)c3ccccc3)C2)cc1	DRD3 antagonist -51.5
O=S(=O)(Nc1ccccc1)c1ccc(NS(=O)(=O)c2c(F)cccc2F)cc1	DRD3 agonist 41
O=C(Nc1cccc(Cl)c1)NC1CC2CCC(C1)N2Cc1cccs1 (configuration not stated)	DRD3 antagonist -97.8
CCCCn1nc(C(=O)N(C)Cc2nc3ccccc3c(=O)[nH]2)c2ccccc2c1=O	none
CC1(Cc2ccccc2Cl)C(=O)Nc2c(Cl)cccc21 (configuration not stated)	GLP-1R inv ag inconclusive
CC1CCN(CC(O)COC2CCC(C(C)(C)C)CC2)CC1 (configuration not stated)	GLP-1R inv ag inconclusive, DRD3 antagonist -56
O=C(C1CCN(C2CCN(C/C=C/c3ccccc3)CC2)CC1)N1CCOCC1	GLP-1R inv ag inconclusive
O=C(OCC(=O)N(CCc1ccccc1)Cc1ccccc1)c1ccccc1O	GLP-1R inv ag 10µM
CC(OC(=O)[C@@H](NS(=O)(=O)c1ccccc1)C(C)C)C(=O)c1c(N)n(C)c(=O)n(C)c1=O (some centres not stated)	none
C/C(=C\c1ccccc1)CN1CCN(Cc2ccc(C)o2)C(CCO)C1 (configuration not stated)	DRD3 antagonist -80
Cc1cc(-c2ccc(C)c(S(=O)(=O)N3CCCC(C)C3)c2)on1 (configuration not stated)	GLP-1R inv ag inconclusive (no result: GLP-1R agonist, DRD3 antagonist)
Cc1ccc(Nc2ncnc3c2nnn3Cc2ccccc2)cc1	DRD3 agonist 30
CC(=O)c1c(C)oc2ccc(N(C(=O)Oc3ccccc3)S(=O)(=O)c3ccc(Cl)cc3)cc12	none (no result: GLP-1R agonist, DRD3 antagonist)
CCOC(=O)C1CCCN(CCC(=O)Nc2c(C(=O)OC)[nH]c3cc(OC)ccc23)C1 (configuration not stated)	none
C/C(=N\NC(=O)c1ccc2c(c1)OCO2)c1ccc2c(c1)OCO2	DRD3 antagonist -55
O=C(c1c(F)c(F)c(F)c(F)c1F)N1CCN(Cc2ccc3c(c2)OCO3)CC1	GLP-1R inv ag inconclusive
CC(C)CCNC(=O)c1ccc2c(c1)N(C)C(=O)c1ccccc1S2	GLP-1R inv ag inconclusive, DRD3 antagonist -72.3
O=C(O)C1=C(C2CCCCC2)C(=O)c2ccccc21	none
COC(=O)[C@@H](NC(=O)NC1CCN(Cc2ccccc2)CC1)C(C)C	DRD3 antagonist -53
COc1ccc(C(NC(=O)C2CCN(C/C=C/c3ccc(OC(C)=O)c(OC)c3)CC2)c2ccccn2)cc1 (configuration not stated)	GLP-1R inv ag inconclusive
CCOc1ccc(CCNC(c2nnc(-c3ccccc3)o2)c2ccccc2Cl)cc1OCC (configuration not stated)	GLP-1R inv ag 10µM (no result: GLP-1R agonist, DRD3 antagonist)
O=C1c2cccnc2C(=O)N1Cc1ccc2c(c1)OCO2	DRD3 agonist 40.6
CC1CCN(c2ccc3c(c2)S(=O)(=O)c2cccc(C(=O)NC4CC4)c2C3=O)CC1	DRD3 agonist 52.1
O=C1c2ccccc2C2=Nc3ccccc3SC(c3ccc(Cl)cc3)C12 (configuration not stated)	GLP-1R inv ag 13µM
CCCNS(=O)(=O)c1ccc(CCC(=O)Nc2cc(Cl)ccc2Oc2ccccc2)cc1	DRD3 agonist 30, GLP-1R inv ag inconclusive
O=C1CC[C@@H](C(=O)N[C@H]2C[C@@H]2c2ccccc2)N1	none (no result: GLP-1R agonist, GLP-1R inv ag, DRD3 antagonist)
COc1cc(C(=O)NNC(=O)COc2ccccc2Cl)ccc1OCC(=O)N1CCOCC1	none
COc1cc(CCC(C)NCc2ccccc2)ccc1O (configuration not stated)	DRD3 agonist 32
N/C(=N\OC(=O)c1ccc(Cl)c([N+](=O)[O-])c1)c1ccccc1	DRD3 antagonist -65
O=C(CSCc1ccc(F)cc1)N1CCN(c2ccccc2F)CC1	none (no result: GLP-1R agonist, DRD3 antagonist)
COc1ccccc1OCC(=O)N/N=C1\CCc2ccccc21	none
CCc1nnc(NC(=O)CSc2ncnc3scc(-c4ccc(C)cc4)c23)s1	DRD3 agonist 51
COc1ccc(S(=O)(=O)c2c(SC)nn(CC(=O)Nc3ccc(C)c(Cl)c3)c2N)cc1	GLP-1R inv ag inconclusive (no result: GLP-1R agonist, DRD3 antagonist)
O=C1c2ccc3c4c(ccc(c24)C(=O)N1c1cccc(O)c1)C(=O)N(c1cccc(O)c1)C3=O	DRD3 antagonist -82.4
CCOC(=O)CC(=O)CSc1nc2c(sc(=S)n2-c2ccc(OCC)cc2)c(=O)[nH]1	GLP-1R inv ag inconclusive
